# From PubChem BioAssay (NCATS)
# Inconclusive results are not listed. Calls of active or inactive are those of the source. Calls come from the whole dose curve; as a rule, active = well fitted curve in the direction sought with a large enough effect; inconclusive = small, poorly fitted or top-dose-only effect, or another doubt; inactive = no such curve, though single readings can be large; an effect the other way counts as inactive or inconclusive.
# Tested on: not listed separately
# Assay: qHTS Assay for Lipid Storage Modulators (AID 1519)
# Conditions: Drosophila S3 cells, BODIPY lipid droplet/cell ratio, laser cytometry; measured here: cell count channel max response; cells loaded with oleic acid
# Procedure, shortened: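 Cells seeded at 5,000 per well were treated with compounds over a concentration series and loaded with oleic acid (400 uM, as added). Lipid droplet fluorescence (488 nm excitation, 500-530 nm channel) was read by laser-scanning cytometry and normalized to 20 uM Triacsin C.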
row,Compound,max response [%]
1,N[C@@H](CCCCP(=O)(O)O)C(=O)O,-29.3
2,CCN(CC)CCO[C@H]1CC[C@@]2(C)C(=CC[C@@H]3[C@H]2CC[C@]2(C)C(=O)CC[C@H]32)C1,16
3,O[C@@H]1[C@H](O)[C@H]2[C@@H](O)CCN2C[C@@H]1O,7.43
4,N[C@@H](Cn1ccc(=O)n(Cc2ccc(C(=O)O)cc2)c1=O)C(=O)O,-1.53
5,N[C@H](CP(=O)(O)O)C(=O)O,12.7
6,C[N+]1(C)CCc2cc3c(cc2C1C1OC(=O)c2c1ccc1c2OCO1)OCO3 (stereo unspecified),1.78

# Same assay, conditions: Drosophila S3 cells, BODIPY lipid droplet/cell ratio, laser cytometry; measured here: lipid channel max response; cells loaded with oleic acid
row,Compound,max response [%]
1,N[C@@H](CCCCP(=O)(O)O)C(=O)O,-29
2,CCN(CC)CCO[C@H]1CC[C@@]2(C)C(=CC[C@@H]3[C@H]2CC[C@]2(C)C(=O)CC[C@H]32)C1,11.9
3,O[C@@H]1[C@H](O)[C@H]2[C@@H](O)CCN2C[C@@H]1O,6.33
4,N[C@@H](Cn1ccc(=O)n(Cc2ccc(C(=O)O)cc2)c1=O)C(=O)O,-1.3
5,N[C@H](CP(=O)(O)O)C(=O)O,11.5
6,C[N+]1(C)CCc2cc3c(cc2C1C1OC(=O)c2c1ccc1c2OCO1)OCO3 (stereo unspecified),1.49

# Biological target: DNA repair nuclease/redox regulator APEX1 (Homo sapiens) (UniProt P27695)
# Assay: qHTS Validation Assay for Inhibitors of the Human Apurinic/apyrimidinic Endonuclease 1 (APE1) (AID 1705;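 note: TAMRA fluorescence gain over two minutes as APE1 cuts a quenched THF abasic duplex; % is set by controls: 0 for no effect and ±100 for the full control effect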)
# Conditions: purified APE1 endonuclease activity, fluorescence, titration; series mostly up to 57.1 µM; activity change, negative = inhibition: at the top concentration
# Procedure, shortened: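 qHTS, 1536-well. APE1 + cpd 15 min RT → 50 nM TAMRA/BHQ-2 THF-abasic dsDNA substrate → kinetic fluorescence, 3 reads/60 s; delta(read3−read1) = reaction progress. No-enzyme buffer = negative control.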
# DNA repair nuclease/redox regulator APEX1 (Homo sapiens), sequence (P27695 whole entry, looked up): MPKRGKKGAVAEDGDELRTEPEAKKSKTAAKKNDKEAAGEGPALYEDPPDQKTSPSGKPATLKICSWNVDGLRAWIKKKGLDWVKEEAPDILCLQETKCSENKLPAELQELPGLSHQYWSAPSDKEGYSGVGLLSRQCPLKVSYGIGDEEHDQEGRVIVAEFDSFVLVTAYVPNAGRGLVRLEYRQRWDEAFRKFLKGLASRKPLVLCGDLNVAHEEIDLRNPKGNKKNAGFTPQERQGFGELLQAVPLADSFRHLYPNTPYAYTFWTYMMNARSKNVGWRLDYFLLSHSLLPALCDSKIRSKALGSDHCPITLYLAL
row,Compound,"activity change, negative = inhibition"
1,C[C@@H]1O[C@@H](O[C@H]2C[C@@H](O)[C@]3(CO)[C@@H]4C(CC[C@]3(O)C2)[C@@]2(O)CC[C@H](C3=CC(=O)OC3)[C@@]2(C)C[C@H]4O)[C@H](O)[C@H](O)[C@H]1O (stereo partly specified),-2.7% (inactive)
2,COc1ccc2[nH]cc(CCN(C)C)c2c1,7.17% (inactive)
3,COc1cc(CCN)ccc1O,9.36% (inactive)
4,C[N+]1(C)CCc2cc3c(cc2C1C1OC(=O)c2c1ccc1c2OCO1)OCO3 (stereo unspecified),7.82% (inactive)

# Tested on: not listed separately
# Assay: Counterscreen for APE1 Inhibitors: Fluorescent Dye Displacement Validation Assay (AID 1707);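 note: plate controls were ThO with dsDNA and no compound for no effect and ThO without dsDNA for full effect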
# Conditions: fluorescent dye displacement from DNA; series mostly up to 57.1 µM; activity change, negative = inhibition: at the top concentration
# Procedure, shortened: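 Reaction mixture of 250 nM Thiazole Orange and 50 nM double-stranded abasic-site DNA was dispensed, compounds were pin-transferred, and fluorescence was read at endpoint (480 nm ex, 540 nm em). Reduced fluorescence indicated dye displacement by DNA binding.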
row,Compound,"activity change, negative = inhibition"
1,C[C@@H]1O[C@@H](O[C@H]2C[C@@H](O)[C@]3(CO)[C@@H]4C(CC[C@]3(O)C2)[C@@]2(O)CC[C@H](C3=CC(=O)OC3)[C@@]2(C)C[C@H]4O)[C@H](O)[C@H](O)[C@H]1O (stereo partly specified),0.225% (inactive)
2,COc1ccc2[nH]cc(CCN(C)C)c2c1,0.286% (inactive)
3,COc1cc(CCN)ccc1O,3.57% (inactive)
4,C[N+]1(C)CCc2cc3c(cc2C1C1OC(=O)c2c1ccc1c2OCO1)OCO3 (stereo unspecified),2% (inactive)
5,COc1ccc(CCN)cc1O,0.909% (inactive)

# Biological target: Endonuclease 4 (Escherichia coli (strain K12)) (UniProt P0A6C1)
# Assay: Counterscreen for APE1 Inhibitors: qHTS Validation Assay for Inhibitors of Endonuclease IV (AID 1708); note: % is set by controls: 0 for no effect and ±100 for the full control effect
# Conditions: E. coli endonuclease IV, DNA cleavage fluorescence; series mostly up to 57.1 µM; activity change, negative = inhibition: at the top concentration
# Procedure, shortened: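 Conditions: 2 nM enzyme, 50 nM TAMRA/BHQ-2 substrate, pH 7.5 Tris buffer with 2 mM MgCl2, RT. Compound preincubation 15 min; readout three fluorescence reads 60 s apart, third-minus-first.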
row,Compound,"activity change, negative = inhibition"
1,C[C@@H]1O[C@@H](O[C@H]2C[C@@H](O)[C@]3(CO)[C@@H]4C(CC[C@]3(O)C2)[C@@]2(O)CC[C@H](C3=CC(=O)OC3)[C@@]2(C)C[C@H]4O)[C@H](O)[C@H](O)[C@H]1O (stereo partly specified),-5.62% (inactive)
2,COc1ccc2[nH]cc(CCN(C)C)c2c1,-6.35% (inactive)
3,COc1cc(CCN)ccc1O,-8.19% (inactive)
4,C[N+]1(C)CCc2cc3c(cc2C1C1OC(=O)c2c1ccc1c2OCO1)OCO3 (stereo unspecified),-7.15% (inactive)
5,COc1ccc(CCN)cc1O,-7.79% (inactive)
